In paper PMC7862700, “An all-to-all approach to the identification of sequence-specific readers for epigenetic DNA modifications on cytosine”:

Columns and labels:
Experiment in all cases: DAPPL (digital affinity profiling via proximity ligation, sequencing); 10 mM Tris-HCl pH 7.5, 50 mM NaCl, 1 mM DTT, 4% glycerol, room temperature, 30 min; GST-TFs on glutathione beads, 16-mer random dsDNA library, 0.1% formaldehyde crosslink after washing; high values mean tight binding
FEV = target: T1, FEV (Homo sapiens, UniProt Q99581 1-238); details: protein: recombinant; tags: N-terminal GST; dsDNA, one strand shown
T1 sequence: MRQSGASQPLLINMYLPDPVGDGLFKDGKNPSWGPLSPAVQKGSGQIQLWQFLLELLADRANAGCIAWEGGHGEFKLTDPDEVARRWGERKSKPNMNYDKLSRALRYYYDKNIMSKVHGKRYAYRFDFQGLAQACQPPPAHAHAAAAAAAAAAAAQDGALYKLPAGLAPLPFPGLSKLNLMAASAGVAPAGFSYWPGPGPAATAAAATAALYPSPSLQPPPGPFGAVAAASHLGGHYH
In short: (§1)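 Yeast served to express human transcription factors as GST fusions, which were then captured on glutathione beads and labelled with DNA barcodes. Pooled with a tag-only sample, they were incubated with 200 nmole of a 16-mer random double-stranded DNA library for 30 min at room temperature in Tris/NaCl/DTT/glycerol buffer, washed, crosslinked with 0.1% formaldehyde, ligated by proximity, amplified by PCR and sequenced. Dividing each hexamer's read frequency for a factor by its frequency for the tag-only sample gives the binding signal.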

ETV5 = ETV5 (Homo sapiens, UniProt P41161 1-510); details: protein: recombinant; tags: N-terminal GST; dsDNA, one strand shown
In short: as §1

HSF1 = HSF1 (Homo sapiens, UniProt Q00613 1-529); details: protein: recombinant; tags: N-terminal GST; chain copies: 3; dsDNA, one strand shown
In short: as §1

SPIC = target: T2, SPIC (Homo sapiens, UniProt Q8N5J4 1-248); details: protein: recombinant; tags: N-terminal GST; dsDNA, one strand shown
T2 sequence: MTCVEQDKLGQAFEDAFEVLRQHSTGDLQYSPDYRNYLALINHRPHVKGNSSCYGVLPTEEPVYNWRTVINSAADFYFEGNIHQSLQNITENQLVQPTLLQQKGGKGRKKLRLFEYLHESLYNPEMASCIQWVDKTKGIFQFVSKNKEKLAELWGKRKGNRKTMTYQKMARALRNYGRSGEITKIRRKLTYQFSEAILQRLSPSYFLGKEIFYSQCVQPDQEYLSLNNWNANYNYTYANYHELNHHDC
In short: as §1

ELF4 = ELF4 (Homo sapiens, UniProt Q99607 1-663); details: protein: recombinant; tags: N-terminal GST; dsDNA, one strand shown
In short: as §1

ELK4 = target: T3, ELK4 (Homo sapiens, UniProt P28324-2 1-405); details: protein: recombinant; tags: N-terminal GST; dsDNA, one strand shown
T3 sequence: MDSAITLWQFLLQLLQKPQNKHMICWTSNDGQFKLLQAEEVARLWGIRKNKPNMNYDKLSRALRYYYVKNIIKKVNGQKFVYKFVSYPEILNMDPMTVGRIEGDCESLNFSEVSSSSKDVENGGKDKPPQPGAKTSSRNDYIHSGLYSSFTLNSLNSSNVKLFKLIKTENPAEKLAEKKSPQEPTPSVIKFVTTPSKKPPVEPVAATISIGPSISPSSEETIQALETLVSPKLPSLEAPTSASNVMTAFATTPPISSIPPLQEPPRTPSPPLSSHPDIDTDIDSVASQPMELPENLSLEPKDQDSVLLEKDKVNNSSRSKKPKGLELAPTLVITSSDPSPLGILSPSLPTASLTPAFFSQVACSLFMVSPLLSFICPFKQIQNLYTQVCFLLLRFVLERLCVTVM
In short: as §1

ETV2 = target: T4, ETV2 (Homo sapiens, UniProt O00321 1-342); details: protein: recombinant; tags: N-terminal GST; dsDNA, one strand shown
T4 sequence: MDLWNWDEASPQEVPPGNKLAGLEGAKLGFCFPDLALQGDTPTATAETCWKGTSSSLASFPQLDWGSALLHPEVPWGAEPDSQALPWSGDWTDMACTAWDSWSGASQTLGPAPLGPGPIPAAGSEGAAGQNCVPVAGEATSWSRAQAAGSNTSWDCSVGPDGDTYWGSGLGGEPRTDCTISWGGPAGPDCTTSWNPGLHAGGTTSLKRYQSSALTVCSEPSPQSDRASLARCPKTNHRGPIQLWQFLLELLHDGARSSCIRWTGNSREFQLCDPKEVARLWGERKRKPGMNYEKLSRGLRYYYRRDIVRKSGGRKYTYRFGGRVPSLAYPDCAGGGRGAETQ
In short: as §1

ELF3 = target: T5, ELF3 (Homo sapiens, UniProt P78545 1-371); details: protein: recombinant; tags: N-terminal GST; dsDNA, one strand shown
T5 sequence: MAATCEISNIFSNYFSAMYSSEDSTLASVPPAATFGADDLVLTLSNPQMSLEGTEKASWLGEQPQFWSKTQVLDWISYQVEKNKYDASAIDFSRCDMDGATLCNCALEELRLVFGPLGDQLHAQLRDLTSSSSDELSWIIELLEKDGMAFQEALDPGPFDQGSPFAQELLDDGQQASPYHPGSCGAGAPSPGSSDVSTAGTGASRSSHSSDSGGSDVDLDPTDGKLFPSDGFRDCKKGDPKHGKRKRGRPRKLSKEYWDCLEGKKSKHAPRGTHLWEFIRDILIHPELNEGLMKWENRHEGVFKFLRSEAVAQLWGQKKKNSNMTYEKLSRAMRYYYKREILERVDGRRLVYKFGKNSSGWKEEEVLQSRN
In short: as §1

CRX = CRX (Homo sapiens, UniProt O43186 1-299); details: protein: recombinant; tags: N-terminal GST; dsDNA, one strand shown
In short: as §1

ETV1 = ETV1 (Homo sapiens, UniProt P50549 1-477); details: protein: recombinant; tags: N-terminal GST; dsDNA, one strand shown
In short: as §1

ERF = target: T6, ERF (Homo sapiens, UniProt P50548 1-548); details: protein: recombinant; tags: N-terminal GST; dsDNA, one strand shown
T6 sequence: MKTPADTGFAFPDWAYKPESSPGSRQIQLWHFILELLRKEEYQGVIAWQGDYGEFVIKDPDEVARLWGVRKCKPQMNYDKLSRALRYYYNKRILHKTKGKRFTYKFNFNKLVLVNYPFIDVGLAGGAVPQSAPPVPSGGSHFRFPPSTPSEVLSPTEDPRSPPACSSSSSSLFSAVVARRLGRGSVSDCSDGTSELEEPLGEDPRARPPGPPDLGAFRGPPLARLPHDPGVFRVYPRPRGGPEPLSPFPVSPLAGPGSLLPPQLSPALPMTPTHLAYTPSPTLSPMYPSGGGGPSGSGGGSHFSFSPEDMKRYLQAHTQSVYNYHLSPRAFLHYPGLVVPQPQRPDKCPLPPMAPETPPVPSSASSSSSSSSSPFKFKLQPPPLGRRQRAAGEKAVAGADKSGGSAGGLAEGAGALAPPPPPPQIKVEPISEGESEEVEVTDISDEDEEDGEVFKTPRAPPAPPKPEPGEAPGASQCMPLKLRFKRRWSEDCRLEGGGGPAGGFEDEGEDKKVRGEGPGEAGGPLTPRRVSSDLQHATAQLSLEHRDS
In short: as §1

ETV3L = target: T7, ETV3L (Homo sapiens, UniProt Q6ZN32 1-361); details: protein: recombinant; tags: N-terminal GST; dsDNA, one strand shown
T7 sequence: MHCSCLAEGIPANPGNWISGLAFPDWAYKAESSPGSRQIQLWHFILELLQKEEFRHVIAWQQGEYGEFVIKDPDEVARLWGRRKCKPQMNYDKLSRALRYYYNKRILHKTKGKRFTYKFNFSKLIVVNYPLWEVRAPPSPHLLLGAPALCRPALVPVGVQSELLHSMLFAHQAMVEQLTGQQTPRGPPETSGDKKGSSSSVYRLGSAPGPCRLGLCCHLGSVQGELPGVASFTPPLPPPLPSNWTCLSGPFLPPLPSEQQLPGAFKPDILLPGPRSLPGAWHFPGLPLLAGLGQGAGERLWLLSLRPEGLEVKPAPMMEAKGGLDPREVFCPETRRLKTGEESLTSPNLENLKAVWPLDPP
In short: as §1

ETS2 = target: T8, ETS2 (Homo sapiens, UniProt P15036 1-469); details: protein: recombinant; tags: N-terminal GST; dsDNA, one strand shown
T8 sequence: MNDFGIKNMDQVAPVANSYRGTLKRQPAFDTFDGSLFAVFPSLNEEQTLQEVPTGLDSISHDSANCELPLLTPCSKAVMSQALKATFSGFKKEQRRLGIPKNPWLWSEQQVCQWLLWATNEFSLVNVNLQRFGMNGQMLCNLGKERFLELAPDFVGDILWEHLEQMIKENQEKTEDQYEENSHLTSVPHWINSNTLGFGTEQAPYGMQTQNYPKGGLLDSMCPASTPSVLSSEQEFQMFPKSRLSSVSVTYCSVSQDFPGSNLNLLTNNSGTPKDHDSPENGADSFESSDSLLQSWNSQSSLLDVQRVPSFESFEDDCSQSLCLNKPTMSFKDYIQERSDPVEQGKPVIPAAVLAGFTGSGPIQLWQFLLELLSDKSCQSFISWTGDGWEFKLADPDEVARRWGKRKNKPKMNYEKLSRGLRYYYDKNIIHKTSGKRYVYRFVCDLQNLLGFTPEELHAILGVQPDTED
In short: as §1

SPDEF = target: T9, SPDEF (Homo sapiens, UniProt O95238 1-335); details: protein: recombinant; tags: N-terminal GST; dsDNA, one strand shown
T9 sequence: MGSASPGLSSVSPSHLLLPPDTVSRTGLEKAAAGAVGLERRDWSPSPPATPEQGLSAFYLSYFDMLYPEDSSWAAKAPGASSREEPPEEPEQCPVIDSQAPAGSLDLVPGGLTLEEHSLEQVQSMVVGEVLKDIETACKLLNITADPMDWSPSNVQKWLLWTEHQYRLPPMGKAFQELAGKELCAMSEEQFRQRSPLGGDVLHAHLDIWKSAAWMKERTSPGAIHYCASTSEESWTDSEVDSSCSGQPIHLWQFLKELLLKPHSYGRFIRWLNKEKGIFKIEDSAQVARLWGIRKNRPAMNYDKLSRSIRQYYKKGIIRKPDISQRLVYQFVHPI
In short: as §1

ETV7 = target: T10, ETV7 (Homo sapiens, UniProt Q9Y603 1-341); details: protein: recombinant; tags: N-terminal GST; dsDNA, one strand shown
T10 sequence: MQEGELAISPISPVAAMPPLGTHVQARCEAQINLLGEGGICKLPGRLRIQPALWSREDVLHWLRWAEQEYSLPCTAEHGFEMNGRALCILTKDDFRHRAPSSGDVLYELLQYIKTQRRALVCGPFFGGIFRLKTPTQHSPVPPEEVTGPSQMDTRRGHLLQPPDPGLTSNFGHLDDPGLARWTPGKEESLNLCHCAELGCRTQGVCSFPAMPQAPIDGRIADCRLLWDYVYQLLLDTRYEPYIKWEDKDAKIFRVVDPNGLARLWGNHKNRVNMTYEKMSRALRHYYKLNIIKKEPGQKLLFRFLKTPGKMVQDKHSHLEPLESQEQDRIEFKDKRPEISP
In short: as §1

ELF5 = target: T11, ELF5 (Homo sapiens, UniProt Q9UKW6-2 1-255); details: protein: recombinant; tags: N-terminal GST; dsDNA, one strand shown
T11 sequence: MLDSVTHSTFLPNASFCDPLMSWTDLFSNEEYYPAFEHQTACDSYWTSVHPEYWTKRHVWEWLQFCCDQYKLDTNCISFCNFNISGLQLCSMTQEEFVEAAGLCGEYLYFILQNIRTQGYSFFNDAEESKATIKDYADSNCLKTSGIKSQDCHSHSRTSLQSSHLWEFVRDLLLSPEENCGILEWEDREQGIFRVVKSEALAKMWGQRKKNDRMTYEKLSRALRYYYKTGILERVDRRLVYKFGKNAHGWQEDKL
In short: as §1

ETV3 = target: T12, ETV3 (Homo sapiens, UniProt P41162-2 1-143); details: protein: recombinant; tags: N-terminal GST; dsDNA, one strand shown
T12 sequence: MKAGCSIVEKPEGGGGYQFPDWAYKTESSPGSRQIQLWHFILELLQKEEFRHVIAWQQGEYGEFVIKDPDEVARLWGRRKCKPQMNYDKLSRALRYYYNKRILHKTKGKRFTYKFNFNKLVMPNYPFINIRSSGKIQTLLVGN
In short: as §1

ETV6 = ETV6 (Homo sapiens, UniProt P41212 1-452); details: protein: recombinant; tags: N-terminal GST; dsDNA, one strand shown
In short: as §1

ELF4, sequence (Q99607 whole entry): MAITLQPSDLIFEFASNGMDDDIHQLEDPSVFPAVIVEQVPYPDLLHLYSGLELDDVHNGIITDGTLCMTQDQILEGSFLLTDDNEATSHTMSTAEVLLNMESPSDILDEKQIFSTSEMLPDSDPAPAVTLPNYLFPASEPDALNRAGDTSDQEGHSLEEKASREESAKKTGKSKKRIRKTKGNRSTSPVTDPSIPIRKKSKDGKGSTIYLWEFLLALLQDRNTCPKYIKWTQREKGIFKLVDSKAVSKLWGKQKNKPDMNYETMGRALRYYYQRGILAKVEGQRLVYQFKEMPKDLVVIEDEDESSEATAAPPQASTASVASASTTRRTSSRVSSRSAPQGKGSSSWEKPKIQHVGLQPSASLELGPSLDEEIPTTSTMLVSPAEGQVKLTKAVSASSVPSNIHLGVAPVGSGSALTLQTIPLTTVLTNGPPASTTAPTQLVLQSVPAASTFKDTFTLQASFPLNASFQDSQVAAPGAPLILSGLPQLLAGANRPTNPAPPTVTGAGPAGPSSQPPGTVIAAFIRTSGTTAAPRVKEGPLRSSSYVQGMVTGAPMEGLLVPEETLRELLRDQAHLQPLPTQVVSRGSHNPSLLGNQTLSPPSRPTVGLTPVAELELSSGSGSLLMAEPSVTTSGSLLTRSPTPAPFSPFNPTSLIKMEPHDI
HSF1, sequence (Q00613 whole entry): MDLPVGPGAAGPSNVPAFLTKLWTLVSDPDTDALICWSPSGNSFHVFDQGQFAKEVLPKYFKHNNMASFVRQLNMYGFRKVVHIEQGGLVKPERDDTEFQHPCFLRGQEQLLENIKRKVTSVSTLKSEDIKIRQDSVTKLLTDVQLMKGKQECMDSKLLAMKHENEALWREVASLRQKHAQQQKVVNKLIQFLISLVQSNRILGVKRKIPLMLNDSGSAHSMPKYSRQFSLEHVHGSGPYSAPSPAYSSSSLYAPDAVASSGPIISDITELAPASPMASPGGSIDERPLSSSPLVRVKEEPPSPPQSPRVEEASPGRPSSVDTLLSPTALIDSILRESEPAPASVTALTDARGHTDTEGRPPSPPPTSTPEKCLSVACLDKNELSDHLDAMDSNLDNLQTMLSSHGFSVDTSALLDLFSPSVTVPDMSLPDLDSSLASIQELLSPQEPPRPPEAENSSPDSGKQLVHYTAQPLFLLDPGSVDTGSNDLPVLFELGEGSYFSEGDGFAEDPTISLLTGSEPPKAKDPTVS
CRX, sequence (O43186 whole entry): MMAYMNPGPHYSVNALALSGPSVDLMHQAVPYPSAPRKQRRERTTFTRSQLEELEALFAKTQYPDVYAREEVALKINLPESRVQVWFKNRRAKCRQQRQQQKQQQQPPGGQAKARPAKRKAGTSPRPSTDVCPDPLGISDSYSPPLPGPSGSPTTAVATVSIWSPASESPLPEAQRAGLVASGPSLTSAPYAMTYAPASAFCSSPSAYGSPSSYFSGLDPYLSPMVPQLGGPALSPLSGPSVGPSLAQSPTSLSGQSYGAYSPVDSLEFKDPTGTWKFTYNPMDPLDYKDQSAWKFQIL
ETV5, sequence (P41161 whole entry): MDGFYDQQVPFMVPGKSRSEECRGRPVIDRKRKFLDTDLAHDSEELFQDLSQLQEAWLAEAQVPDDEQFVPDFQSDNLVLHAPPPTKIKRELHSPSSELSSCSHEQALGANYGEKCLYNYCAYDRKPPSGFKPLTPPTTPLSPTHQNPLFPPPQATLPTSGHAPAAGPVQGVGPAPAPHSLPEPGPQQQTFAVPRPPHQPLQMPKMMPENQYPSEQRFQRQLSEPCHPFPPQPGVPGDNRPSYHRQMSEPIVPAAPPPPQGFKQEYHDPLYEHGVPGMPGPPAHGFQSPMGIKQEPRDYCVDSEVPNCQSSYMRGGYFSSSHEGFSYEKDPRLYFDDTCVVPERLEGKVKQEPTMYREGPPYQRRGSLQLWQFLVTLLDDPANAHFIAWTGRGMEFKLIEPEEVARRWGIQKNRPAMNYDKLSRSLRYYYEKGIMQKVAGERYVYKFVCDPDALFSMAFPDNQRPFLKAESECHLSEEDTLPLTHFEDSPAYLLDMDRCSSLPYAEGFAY
ETV1, sequence (P50549 whole entry): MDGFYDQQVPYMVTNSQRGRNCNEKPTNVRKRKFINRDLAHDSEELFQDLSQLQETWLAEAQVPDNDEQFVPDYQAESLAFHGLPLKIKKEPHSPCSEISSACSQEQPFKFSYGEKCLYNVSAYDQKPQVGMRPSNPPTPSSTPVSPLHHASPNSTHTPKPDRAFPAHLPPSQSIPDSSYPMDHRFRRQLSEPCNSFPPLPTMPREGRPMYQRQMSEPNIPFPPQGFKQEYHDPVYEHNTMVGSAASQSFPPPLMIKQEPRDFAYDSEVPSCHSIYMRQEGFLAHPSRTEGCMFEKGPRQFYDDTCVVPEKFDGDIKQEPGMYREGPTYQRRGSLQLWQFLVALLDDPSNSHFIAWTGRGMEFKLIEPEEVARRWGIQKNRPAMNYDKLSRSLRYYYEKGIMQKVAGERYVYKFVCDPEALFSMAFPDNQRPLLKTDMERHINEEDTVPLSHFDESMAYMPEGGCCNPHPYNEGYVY
ETV6, sequence (P41212 whole entry): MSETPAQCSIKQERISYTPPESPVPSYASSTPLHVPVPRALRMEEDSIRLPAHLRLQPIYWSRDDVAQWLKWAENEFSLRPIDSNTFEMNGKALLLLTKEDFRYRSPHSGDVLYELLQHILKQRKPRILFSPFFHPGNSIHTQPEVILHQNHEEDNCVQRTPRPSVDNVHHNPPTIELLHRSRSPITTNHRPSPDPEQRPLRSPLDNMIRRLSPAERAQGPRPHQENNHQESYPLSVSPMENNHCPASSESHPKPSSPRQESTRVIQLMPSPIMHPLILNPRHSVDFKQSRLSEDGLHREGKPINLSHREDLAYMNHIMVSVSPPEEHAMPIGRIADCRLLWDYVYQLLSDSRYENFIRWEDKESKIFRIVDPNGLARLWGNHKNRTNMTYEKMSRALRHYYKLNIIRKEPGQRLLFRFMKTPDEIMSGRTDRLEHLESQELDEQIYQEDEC

Sequence: TTTCTT
- binding signal (FEV): 1.23 fold enrichment (6-mer frequency, TF over GST control)
- binding signal (ETV5): 1.22 fold enrichment (6-mer frequency, TF over GST control)
- binding signal (HSF1): 1.7 fold enrichment (6-mer frequency, TF over GST control)
- binding signal (SPIC): 1.24 fold enrichment (6-mer frequency, TF over GST control)
- binding signal (ELF4): 1.33 fold enrichment (6-mer frequency, TF over GST control)
- binding signal (ELK4): 1.17 fold enrichment (6-mer frequency, TF over GST control)
- binding signal (ETV2): 1.24 fold enrichment (6-mer frequency, TF over GST control)
- binding signal (ELF3): 1.3 fold enrichment (6-mer frequency, TF over GST control)
- binding signal (CRX): 1.46 fold enrichment (6-mer frequency, TF over GST control)
- binding signal (ETV1): 1.38 fold enrichment (6-mer frequency, TF over GST control)
- binding signal (ERF): 1.22 fold enrichment (6-mer frequency, TF over GST control)
- binding signal (ETV3L): 1.34 fold enrichment (6-mer frequency, TF over GST control)
- binding signal (ETS2): 1.32 fold enrichment (6-mer frequency, TF over GST control)
- binding signal (SPDEF): 1.19 fold enrichment (6-mer frequency, TF over GST control)
- binding signal (ETV7): 1.37 fold enrichment (6-mer frequency, TF over GST control)
- binding signal (ELF5): 1.31 fold enrichment (6-mer frequency, TF over GST control)
- binding signal (ETV3): 1.34 fold enrichment (6-mer frequency, TF over GST control)
- binding signal (ETV6): 1.23 fold enrichment (6-mer frequency, TF over GST control)
